# Source: PubChem BioAssay
# The list is not random: actives were taken first. Their share in the collection is about 1.2%.
# RGS7-Gao reg: modulates binding of RGS7 to human Galphao; binding response (% of control), % at 10 µM; P09471; AID 1439; 0.35% of 220,000 active; Multiplexed bead flow cytometry; actives lie on both sides; in the data active means binding response below about 49% or above about 150%; inconclusive means no clear call, values can overlap the other calls; inactive means in between;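 further: fluorescent Galphao held in activated GDP-AlF4 state binding bead-coupled RGS7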
# Target sequence (P09471 whole entry, looked up): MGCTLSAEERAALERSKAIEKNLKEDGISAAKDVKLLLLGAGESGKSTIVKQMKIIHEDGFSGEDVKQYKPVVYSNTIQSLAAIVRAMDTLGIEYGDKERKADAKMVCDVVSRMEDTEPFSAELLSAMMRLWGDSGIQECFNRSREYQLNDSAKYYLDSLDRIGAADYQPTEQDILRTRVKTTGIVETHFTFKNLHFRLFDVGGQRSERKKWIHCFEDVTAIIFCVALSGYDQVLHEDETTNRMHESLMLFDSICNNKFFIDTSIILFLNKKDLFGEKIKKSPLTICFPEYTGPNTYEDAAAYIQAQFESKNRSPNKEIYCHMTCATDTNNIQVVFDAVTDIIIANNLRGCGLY
# GSH fluor: GSH bead compound fluorescence profile. fluorescence (KMESF) at 10 µM. 0.25% of 190,000 active. GSH beads flow cytometry, compound fluorescence 488/530 nm; stronger effect = higher value. AID 1776; in the data active means fluorescence above about 89;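 further: glutathione beads carrying GST-tagged Bcl family fusion proteins plus one bare bead set; values are compound well signal with DMSO vehicle wells as background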
# RGS16-Gao: regulators of human RGS16-Galphao interaction. bead-based flow cytometry RGS16-Galphao binding, fluorescence; actives lie on both sides. binding response (% of control), % at 10 µM. 0.38% of 220,000 active; call rule not given here;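 further: Galphao activated by GDP with aluminum fluoride before binding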
# RGS4-Gao reg: human RGS4-Galphao interaction regulation; P09471; Multiplexed bead flow cytometry, RGS4-Galphao binding; actives lie on both sides; binding response (% of control), % at 10 µM; 0.33% of 220,000 active; in the data active means binding response below about 49% or above about 150%; inactive means in between;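 further: fluorescent Galphao activated with aluminum fluoride binding bead-coupled RGS4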
# Avidin bead fluor: compound fluoresces at 488/530 nm on avidin beads. compound fluorescence 488/530 nm, flow cytometry; stronger effect = higher value. fluorescence (KMESF) at 10 µM. 0.38% of 220,000 active. AID 1775; in the data active means fluorescence above about 47
# RGS8-Gao reg: human RGS8-Galphao interaction regulation | P09471 | multiplexed bead flow cytometry, RGS8-Galphao binding; actives lie on both sides | response (percent of control binding), % at 10 µM | 0.34% of 220,000 active | AID 1423; in the data active means response below about 60% or above about 140%; inactive means in between;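 further: Galphao activated as the GDP aluminium fluoride complex binding bead-coupled RGS8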
# * marks the source's active call; other numbers are inactive results; ? = inconclusive; / = no result given; [ ] = another dose, or the depositor's remark.
SMILES,RGS7-Gao reg,GSH fluor,RGS16-Gao,RGS4-Gao reg,Avidin bead fluor,RGS8-Gao reg
O=C(CSc1nc2ccc([N+](=O)[O-])cc2[nH]1)NCCc1ccccc1,124,15,105,103,61*,101
CCNC(=S)N(Cc1ccc2c(c1)OCO2)C1CC(=O)N(c2ccc(OC)cc2)C1=O (configuration not stated),82,19,32,85,5,71
COC(=O)c1cc(NC(=O)c2cccc(Cl)c2)c(=O)oc1/C=C/Nc1cc(C)cc(C)c1,104,173*,108,106,16,99
O=C(Cc1ccccc1[N+](=O)[O-])NCc1ccc(Cl)cc1,176*[activator],20,105,213*[activator],119*,101
COc1ccc(/C=C(/C(=O)c2ccc(Cl)cc2Cl)n2cncn2)cc1,104,24,101,100,22,101
COc1ccc(-c2nnn(CC(=O)N3CCOCC3)n2)cc1,118,34,95,100,79*,97
CC(C)(C)c1ccc(-c2noc(-c3ccno3)n2)cc1,?,/,98,98,4,99
O=S(=O)(Cc1ccc(Cl)cc1)Nc1ccc2c(c1)OCO2,104,15,101,103,48*,99
Brc1ccc(-c2cnco2)cc1,103,10,102,104,3,107
O=C(CSCc1ccc(Cl)cc1)c1ccco1,106,260*,108,108,7,104
CC(=O)NCC(=O)OCC(=O)c1ccc(Br)cc1,96,6,96,98,15,99
Cc1cccc(NC(=O)CCC(=O)Nc2nnc(C(F)(F)F)s2)c1,?,/,99,101,3,99
COCCn1c(SCC(=O)NC(=O)NC(C)C)nc2ccccc21,102,17,100,100,51*,100
Cc1cc(Oc2ccccc2)nc(-c2ccccc2)n1,100,38,104,105,12,104
Fc1cc(F)c2nc(N3CCCC3)sc2c1,100,10,117,103,14,106
C=CCn1c(SCC(=O)NC2CCCCC2)nnc1C1CCCCC1,118,12,102,108,60*,102
Cn1c2ccccc2c2c(C(=O)N3CCN(C(=O)c4ccco4)CC3)cn(C3CCCCC3)c(=O)c21,71,149*,62,65,11,93
Cc1cccc(Cn2nc(-n3cccc3)c3c(C)cc(C)nc32)c1,95,16,93,95,12,95
CCn1c(=O)c(C(=O)Nc2nc3ccccc3[nH]2)c(O)c2ccccc21,106,114*,108,105,4,104
Cc1ccc(NC(=O)CN2C(=O)N/C(=C/c3cc(C)n(-c4ccc(C(=O)O)cc4)c3C)C2=O)cc1,100,19,100,103,10,99
CC(C)(C)c1ccc(S(=O)(=O)N2CCC(CO)(CC3CCCCO3)CC2)cc1 (configuration not stated),101,22,106,101,9,104
Cc1cc(NC(=O)c2ccc(S(=O)(=O)N(C)C)cc2)n(-c2ccccn2)n1,122,26,104,108,88*,104
CCN(CC)c1ccc(/C=C(\C#N)C(=O)c2ccc(Br)cc2)cc1,115,151*,126,122,23,103
COc1ccccc1NC(=O)c1ccc(NC(=O)CSc2ncn[nH]2)cc1,98,11,101,100,3,99
Cc1cc(NC(=O)CSc2nc(-c3ccc(F)cc3)cs2)no1,85,15,89,87,14,91
SMILES,RGS7-Gao reg,GSH fluor,RGS16-Gao,RGS4-Gao reg,Avidin bead fluor,RGS8-Gao reg
CCOC(=O)COc1nc(-c2ccccc2)cc(-c2ccco2)c1C#N,?,/,101,105,26,101
CCCN(CCC)S(=O)(=O)c1ccc(NS(=O)(=O)c2ccc(F)cc2)cc1,110,19,101,102,52*,99
COc1ccc(CCNC(=O)CN(c2ccccc2OC)S(C)(=O)=O)cc1OC,103,263*,107,105,8,104
CC(=O)Nc1cc2c(=O)n(Cc3ccccc3)c(C)nc2cc1N1CCOCC1,113,37,105,107,52*,102
O=C(Nc1ccc2c(c1)OCO2)[C@@H]1[C@@H]2C(=O)N(C3CCCCC3)C(=O)[C@@H]2C2c3ccccc3C=CN21 (some centres not stated),81,237*,101,110,8,84
COc1ccc(CCNC(=O)CC2COc3ccccc3O2)cc1OC (configuration not stated),107,26,102,101,48*,100
O=C(COC(=O)c1ccncc1)NCCCc1ccccc1,152*[activator],14,148,154*[activator],11,139
O=C(COC(=O)/C=C/c1cccs1)Nc1ccc2ccccc2c1,133,12,95,69,68*,93
O=C(CSc1ncnc2nc[nH]c12)Nc1nnc(SCc2ccc(Cl)c(Cl)c2)s1,?,20,103,101,8,101
COc1ccc(N(CC(=O)Nc2ccc(F)c(Cl)c2)S(=O)(=O)c2c(C)noc2C)cc1,100,10,102,98,11,101
c1cncc(CNc2nc(N3CCOCC3)nc(N3CCOCC3)n2)c1,131,34,98,111,67*,95
Cc1ccc(S(=O)(=O)NCC(=O)N/N=C/c2ccccc2O)cc1,103,10,111,101,11,103
CCCCN1C(=O)NC(NC(C)=O)(C(F)(F)F)C1=O (configuration not stated),100,12,103,100,7,100
CCOC(=O)CSc1nc2ccccc2c(=O)n1C1CCCC1,132,34,107,111,91*,103
O=C(COC(=O)c1ccc2c(=O)n3c(nc2c1)CCC3)Nc1ccc(OC(F)F)cc1,102,16,100,101,9,101
COCCCNC(=O)Cn1cc2c(n1)CCCCC2,101,16,104,98,5,99
O=C(CN1C(=O)c2ccccc2S1(=O)=O)NCCC1=CCCCC1,90,117*,91,85,4,99
O=C(/C=C/c1ccc(Br)o1)NCc1ccccc1,85,13,91,90,8,92
CCN(CC)c1ccc2cc(-c3nnc(-c4ccccc4)o3)c(=O)oc2c1,99,34,96,96,8,99
COc1ccccc1C(=O)NCc1ccccn1,104,11,104,102,13,101
COc1ccccc1C(=O)NCCc1c(C)[nH]c2c(C)ccc(F)c12,109,13,101,103,9,102
CNCCCNC(=O)c1ccc(/C=N/O)nc1,102,13,102,101,10,100
